Bioassay records from PubChem.
Sampled rows, rich in hits. Any-hit rate of the full collection: about 3.6%.
A3A deaminase – blocks human APOBEC3A ssDNA deamination; recombinant A3A, FAM/TAMRA ssDNA deamination fluorescence; 330,000 compounds, 0.41% hits; inhibition, % at 20 µM; P31941;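 active = at least 40% inhibition at 20 µM here, with at most 30% in a related deaminase screen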;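 note: plate controls were A3A with DMSO for no effect and wells lacking A3A enzyme for full effect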
Target sequence (P31941 whole entry, looked up): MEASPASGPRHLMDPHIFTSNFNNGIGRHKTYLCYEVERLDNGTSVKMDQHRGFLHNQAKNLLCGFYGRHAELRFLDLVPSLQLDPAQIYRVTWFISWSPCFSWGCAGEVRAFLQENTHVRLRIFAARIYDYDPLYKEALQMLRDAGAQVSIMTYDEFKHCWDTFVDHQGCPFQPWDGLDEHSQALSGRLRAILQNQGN
APOBEC3G inh – inhibitors of human APOBEC3G DNA deaminase. Q9HC16. 330,000 compounds, 0.28% hits. recombinant A3G, ssDNA deamination FAM/TAMRA fluorescence. inhibition, % at 20 µM;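 active = inhibition of at least 40% at 20 µM, with no more than 30% in the related APOBEC3A deaminase screen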;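 note: plate controls were DMSO wells with A3G for no effect and wells lacking A3G enzyme for full effect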
esBAF inh – blocks esBAF chromatin remodeling in mouse ES cells; 350,000 compounds, 2% hits; reporter increase, % at 12.5 µM; Bmi1-luciferase knock-in reporter, 24 h; 100% = twice the neutral-well signal; in the data active = activation above about 40%; inconclusive = no clear call, values can overlap the other calls;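 note: 0% = median of the plate's neutral control wells and 100% = double that signal; a rise in the Bmi1 reporter signal indicates esBAF inhibition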
PHOSPHO1 block – PHOSPHO1 (human) inhibition | Q8TCT1 | recombinant PHOSPHO1, absorbance phosphatase assay | 290,000 compounds, 1.1% hits | inhibition, % at 13.3 µM | AID 1565; in the data active = inhibition above about 60%
Target sequence (Q8TCT1 whole entry, looked up): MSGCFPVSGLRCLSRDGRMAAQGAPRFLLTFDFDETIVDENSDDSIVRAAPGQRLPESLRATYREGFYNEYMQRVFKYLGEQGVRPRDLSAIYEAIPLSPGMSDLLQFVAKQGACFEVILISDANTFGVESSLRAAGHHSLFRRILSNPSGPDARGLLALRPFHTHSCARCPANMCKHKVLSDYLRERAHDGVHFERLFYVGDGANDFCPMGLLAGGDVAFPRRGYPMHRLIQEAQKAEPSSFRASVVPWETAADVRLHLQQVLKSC
Wnt act – activators of Wnt/beta-catenin signaling; AID 743398; 300,000 compounds, 1.2% hits; Wnt/beta-catenin reporter cell assay, activator, plate reader; activation, % at 9.35 µM; in the data active = activation above about 30%, passing the limit was not always enough; inconclusive = no clear call, values can overlap the other calls;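 note: 0% = neutral control wells and 100% = positive control wells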
MITF act – increases MITF-driven TRPM1 promoter luciferase signal; 300,000 compounds, 0.75% hits; activation, % at 12.5 µM; SK-MEL-5 TRPM1-promoter luciferase, 24 h; % of positive control, neutral wells = 0;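 active = mean activation of at least 80% with every replicate also reaching 80%; inconclusive = mean reaches 80% but some replicate falls short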;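 note: 0% = neutral control wells and 100% = parthenolide positive control wells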
Active calls of the source: *.

Screening C[C@H]1CN([C@@H](C)CO)C(=O)Cc2cc(NC(=O)CCC(F)(F)F)ccc2O[C@@H]1CN(C)Cc1ccc2c(c1)OCO2 returned esBAF inh -0.1.
`COc1cccc(-c2ccc(C3=CC(=O)CC(C)(C)C3=O)cc2)c1OC` gave esBAF inh 16.4 and Wnt act 0.2.
For CC(=O)NCCCc1nc2ccccc2n1Cc1cc(C)ccc1C the results were A3A deaminase -4.8, APOBEC3G inh -6.6, PHOSPHO1 block 64.3*, Wnt act 3.0 and MITF act 1.9.
Screening Cc1ccsc1C1NC(=O)c2c(sc3c2CCCC3)N1 (stereo unspecified) returned A3A deaminase 5.4, APOBEC3G inh 6.5, esBAF inh 49.9*, PHOSPHO1 block 10.4 and MITF act 51.8.
For O=C(O)CCN1C(=O)/C(=C/c2cn(-c3ccccc3)nc2-c2cccs2)SC1=S the results were A3A deaminase -4.0, APOBEC3G inh -6.6, PHOSPHO1 block 78.3*, Wnt act 0.8 and MITF act 5.2.
Screening Cc1ccc(S(=O)(=O)Nc2ccc3c(c2)CC(=O)N([C@H](C)CO)C[C@@H](C)[C@H](CN(C)S(=O)(=O)c2cn(C)cn2)O3)cc1 returned esBAF inh 2.7.
For Cc1sc2nc3c4ccccc4c(NCc4ccco4)nn3c(=O)c2c1C the results were A3A deaminase 2.4, APOBEC3G inh 12.4, PHOSPHO1 block 23.5 and MITF act 85.2*.
`Cn1c(SCC(=O)NC(=O)NCc2ccco2)nnc1-c1ccccc1` gave A3A deaminase 20.2, APOBEC3G inh 19.3, PHOSPHO1 block 63.7* and MITF act 6.7.
COC(=O)c1ccc(-c2ccc(Cl)cc2)nc1C was read as A3A deaminase -6.1, APOBEC3G inh -6.7, esBAF inh 21.3, PHOSPHO1 block -17.0 and MITF act 92.6*.
`Cc1ccccc1Nc1cc(C)c2c(O)cccc2n1` gave A3A deaminase -4.8, APOBEC3G inh -13.1, esBAF inh 9.2, PHOSPHO1 block -6.1, Wnt act 5.6 and MITF act 35.9.
CO[C@@H](CN(C)Cc1ccc2c(c1)OCO2)[C@H](C)CN(C(=O)c1ccccc1)[C@@H](C)CO was read as esBAF inh -2.9.
O=C(c1cc(COc2cccc3cnccc23)on1)N1CCCC(CCCO)C1 (stereo unspecified) was read as A3A deaminase 2.9, APOBEC3G inh -1.3, esBAF inh -15.8, PHOSPHO1 block 62.8*, Wnt act -4.6 and MITF act -25.6.
Screening Cn1cc(CNC(=O)c2ccc3nc(Cc4ccccc4F)oc3c2)cn1 returned A3A deaminase -2.6, APOBEC3G inh -5.4, PHOSPHO1 block 7.7, Wnt act 13.1 and MITF act 84.3*.
CNC(=O)C[C@H]1CC[C@H]2[C@@H](COc3ccc(NC(=O)c4cc(F)cc(F)c4)cc3C(=O)N2C)O1 was read as esBAF inh -3.0.
`Cc1ccc(OCCSc2nc(N)cc(N)n2)cc1` gave A3A deaminase 1.5, APOBEC3G inh -2.3, PHOSPHO1 block 3.5, Wnt act 13.3 and MITF act inconclusive.
`Cc1noc(C)c1S(=O)(=O)Nc1ccc2c(c1)C(=O)N([C@@H](C)CO)C[C@@H](C)[C@H](CN(C)C(=O)c1ccncc1)OCCCC[C@H](C)O2` gave esBAF inh 0.5.
C[C@H](CO)N1C[C@H](C)[C@H](CN(C)C)Oc2ncc(-c3ccc(C(=O)N(C)C)cc3)cc2C1=O was read as esBAF inh 3.0.
For O=[N+]([O-])c1ccccc1N=NNc1ccccc1 the results were esBAF inh 113.3*, Wnt act 13.9 and MITF act 41.0.
For S=C(NCCc1ccccc1)Nc1ncccn1 the results were esBAF inh 29.8, Wnt act -1.2 and MITF act 55.3.
For O=C(C[C@@H]1CC[C@@H](NS(=O)(=O)c2ccccc2)[C@H](CO)O1)NCc1ccccc1F the results were esBAF inh 3.0.
`Cc1nnc(CN(C)C(=O)c2cc(COc3ccc(F)cc3Cl)on2)o1` gave A3A deaminase 6.7, APOBEC3G inh 0.8, esBAF inh 52.5*, PHOSPHO1 block 17.6, Wnt act 17.9 and MITF act 48.0.
`O=C(c1ccccc1)c1ccc(N2CCOCC2)c(F)c1` gave A3A deaminase 4.9, APOBEC3G inh -0.7, esBAF inh 57.8*, PHOSPHO1 block 2.8, Wnt act 29.7 and MITF act 69.9.
Screening Cc1ccsc1C(=O)OCC(=O)N1CCN(C(=O)c2ccco2)CC1 returned A3A deaminase -3.0, APOBEC3G inh -3.0, PHOSPHO1 block 62.9*, Wnt act -7.7 and MITF act 11.2.
Screening CCc1ccc(-c2cn3c(n2)SCC3)cc1 returned A3A deaminase 1.3, APOBEC3G inh 0.0, esBAF inh 29.1, PHOSPHO1 block -25.1, Wnt act 13.8 and MITF act 63.6.
CCN=c1scc(-c2ccccc2)n1/N=C/c1ccccn1 was read as A3A deaminase -0.6, APOBEC3G inh -9.9, PHOSPHO1 block -14.4 and MITF act 8.3.
For c1ccc(Cc2nn3c(Cn4nnc5ccccc54)nnc3s2)cc1 the results were A3A deaminase 3.5, APOBEC3G inh 14.1, esBAF inh 18.5, PHOSPHO1 block 91.3*, Wnt act 8.5 and MITF act 26.2.
Screening CCSc1nnc([C@@H]2CCCN2C(=O)OC(C)(C)C)o1 returned A3A deaminase 38.4, APOBEC3G inh 7.5, esBAF inh 7.8, PHOSPHO1 block 67.4*, Wnt act -0.6 and MITF act -4.1.
For CN(CC(=O)N1CCCCCC1)S(=O)(=O)c1ccc(F)cc1 the results were A3A deaminase -2.2, APOBEC3G inh -10.2, esBAF inh 54.2*, PHOSPHO1 block 51.8, Wnt act 8.5 and MITF act 30.9.
`O=C(Nc1ccccn1)c1cccc(S(=O)(=O)N2CCOCC2)c1` gave A3A deaminase -3.0, APOBEC3G inh -3.4, esBAF inh -7.3, PHOSPHO1 block 1.7 and MITF act 0.8.
`O=C(Nc1ccc(N2CCCCC2)c(Cl)c1)c1ccc2c(c1)OCCO2` gave A3A deaminase -1.0, APOBEC3G inh -1.2, esBAF inh 52.3*, PHOSPHO1 block 9.7 and Wnt act 14.4.
Screening Cn1cnnc1SCC(=O)Nc1ccc2nc(SCc3ccccc3)sc2c1 returned A3A deaminase -3.7, APOBEC3G inh -4.0, esBAF inh 68.6*, PHOSPHO1 block 5.1, Wnt act 15.9 and MITF act 70.0.
`C=CCc1ccc(OC(=O)NC2CCCCC2)c(OC)c1` gave A3A deaminase -0.3, APOBEC3G inh -7.1, esBAF inh 51.4*, PHOSPHO1 block 24.8, Wnt act 13.1 and MITF act 58.5.
